In PubChem BioAssay (NCATS):
Several values for one entry are separate records, joined by “and”; a condition that tells them apart may be missing. Equal entries are not always repeated. Records with an inconclusive call do not appear. Some compounds were tested as several samples or in several runs, with calls that do not always agree. Activity calls are given as the source filed them. Unless noted, calls come from the whole dose curve; as a rule, active = well fitted curve in the direction sought with a large enough effect; inconclusive = small, poorly fitted or top-dose-only effect, or another doubt; inactive = no such curve, though single readings can be large; an effect the other way counts as inactive or inconclusive.

What was measured:
[1] = qHTS assay for cell viability of HEK293 cells (AID 743288); conditions: ATP luminescence (CellTiter-Glo), 18 h; max response: stronger effect = lower value; note: nearly all actives have a fitted effect of over 50% in size; note: potency is the fitted concentration of half-maximal effect; for max response: % is set by controls: 0 for no effect and ±100 for the full control effect
Outline: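 Total intracellular ATP, measured with a luciferase-coupled reagent, indicates the number of viable HEK293 cells. Exposure to test chemicals lasts 18 h at 37 C in 1,536-well format at 2,000 cells/well.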

[2] = qHTS assay for cell viability of the p53RE-bla HCT-116 cell line (AID 743292); note: % is set by controls: 0 for no effect and ±100 for the full control effect; nearly all actives have a fitted effect of over 55% in size
Outline: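 Compound-exposed HCT-116 (p53RE-bla) cells, 4,000 per well, were kept 16 h at 37 C following a 5 h preincubation. Cell number was estimated from total ATP by CellTiter-Glo luminescence read after 30 min at room temperature.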

[3] = qHTS profiling of the MIPE4 collection as inhibitors of Plasmodium falciparum (3D7) proliferation (AID 743344; call rule not given here;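 note: scaled between DMSO vehicle wells and 0.29 µM artemisinin as full inhibition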); conditions: P. falciparum 3D7 in erythrocytes, SYBR Green DNA fluorescence, 72 h; at 28.5 µM (top of the series) unless noted
Outline: (§1)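 Erythrocytes infected with P. falciparum (0.3% parasitemia, 2.5% hematocrit) incubated with compounds 72 h at 37 C, 5% CO2. Lysis with saponin/Triton buffer containing SYBR Green I, overnight at room temperature in the dark; DNA fluorescence (485/535 nm) normalised to 0.29 uM artemisinin and DMSO.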

[4] = qHTS profiling of the MIPE4 collection as inhibitors of Plasmodium falciparum (DD2) proliferation (AID 743345; call rule not given here); conditions: P. falciparum Dd2 in erythrocytes, SYBR Green DNA, 72 h; at 28.5 µM (top of the series) unless noted
Outline: as §1

[5] = qHTS profiling of the MIPE4 collection as inhibitors of Plasmodium falciparum (HB3) proliferation (AID 743347; call rule not given here;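 note: plate controls were DMSO vehicle wells for no effect and artemisinin wells for full effect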); conditions: P. falciparum HB3 in erythrocytes, SYBR Green DNA, 72 h; at 28.5 µM (top of the series) unless noted
Outline: as §1

[6] = High-throughput drug toxicity screening in the BPDCN cell line Gen2.2 (AID 1224824; call rule not given here;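 note: cells exposed to compounds for 48 h before reading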); conditions: Gen2.2 BPDCN cells; at 45.8 µM (top of the series) unless noted
Outline: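 CellTiter-Glo luminescence read after 48 h compound exposure at 37 C defines viability; percent activity set with DMSO as 100% and bortezomib (9.2 uM final) as 0%. 500 exponentially growing cells per well, RPMI plus 10% FBS.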

[7] = High-throughput drug toxicity screening in the BPDCN cell line Cal-1 (AID 1224825; call rule not given here); conditions: Cal-1 BPDCN cell viability, qHTS; at 45.8 µM (top of the series) unless noted
Outline: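 Cal-1 cells, 500 per well in phenol-red-free RPMI with 10% FBS, exposed to compounds for 48 hours at 37C, 5% CO2. Viability read by CellTiter-Glo luminescence; percent activity normalized to DMSO (100%) and 9.2 uM bortezomib final (0%).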

[8] = qHTS assay for measurement of the activity of small molecule inhibitors on Zika virus induced Caspase-3 activity in human iPSC derived neural progenitor cells (hNPCs) (AID 1224857); note: nearly all actives have a fitted effect of over 65% in size; note: potency is the fitted concentration of half-maximal effect
Outline: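 In medium with heparin 2 ug/ml and cyclopamine 2 uM, hNPCs (350 cells/well) received compound for one hour and then Zika virus at 2 FFU/cell; caspase activity was measured by Caspase-Glo 3/7 luminescence 6 h post-infection.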

[9] = qHTS assay for measurement of the activity of small molecule inhibitors on Zika virus induced Caspase-3 activity in human astrocytoma cells (AID 1224859); note: potency is the fitted concentration of half-maximal effect
Outline: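 A cell-based luminescent caspase-3/7 assay used SNB-19 cells infected with ZIKV (2 FFU/cell) for 6 h following 1 h compound pretreatment.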

[10] = qHTS Screen of the MIPE 4.0 Collection Against Ewings Sarcoma (RDES) (AID 1259252); note: nearly all actives have a fitted effect of over 35% in size; note: potency is the fitted concentration of half-maximal effect
Outline: (§2)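 Log-phase cells in RPMI with 5% FBS attached for 4 h, then received compounds as a titration for 48 h at 37C, 5% CO2. Viability was read by CellTiter-Glo luminescence and normalized to DMSO and no-cell wells.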

[11] = qHTS Screen of the MIPE 4.0 Collection Against Ewings Sarcoma (TC71) (AID 1259253); note: nearly all actives have a fitted effect of over 40% in size; note: potency is the fitted concentration of half-maximal effect
Outline: as §2

[12] = qHTS Screen of the MIPE 4.0 Collection Against Ewings Sarcoma (EW8) (AID 1259255); note: nearly all actives have a fitted effect of over 35% in size; note: potency is the fitted concentration of half-maximal effect;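 for viability: 100% = DMSO-treated cells and 0% = medium-only wells without cells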
Outline: as §2

[13] = qHTS assay to identify small molecule inhibitors of chordoma cells - UCH-1 (AID 1259355); note: % is set by controls: 0 for no effect and ±100 for the full control effect; nearly all actives have a fitted effect of over 55% in size
Outline: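 Cells (800/well) were seeded and left overnight at 37 C, 5% CO2, then treated with drugs at 15 concentrations plus a combination mix of auranofin, camptothecin, doxorubicin, rubitecan and topotecan. Viability after 48hr was read by CellTiter-Glo luminescence.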

[14] = qHTS profiling of the MIPE4 collection as inhibitors of Plasmodium falciparum (DD2) proliferation (Rep 2) (AID 743346; call rule not given here); conditions: P. falciparum Dd2 in erythrocytes, SYBR Green DNA, 72 h; at 28.5 µM (top of the series) unless noted
Outline: as §1

[15] = qHTS Screen of the MIPE 4.0 Collection Against Ewings Sarcoma (TC32) (AID 1259256); note: nearly all actives have a fitted effect of over 45% in size; note: potency is the fitted concentration of half-maximal effect
Outline: as §2

[16] = qHTS profiling for inhibitors of Plasmodium falciparum (3D7) proliferation (AID 743322);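 note: infected erythrocytes exposed to compound for 72 h before lysis; 100% = DMSO vehicle wells and 0% = 0.29 µM artemisinin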; conditions: P. falciparum 3D7 proliferation; at 28.7 µM (top of the series)
Outline: as §1

[17] = qHTS profiling for inhibitors of Plasmodium falciparum (DD2) proliferation (AID 743323; call rule not given here); conditions: lower = more inhibition; at 28.7 µM (top of the series)
Outline: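 1536-well qHTS; infected RBCs 0.3% parasitemia/2.5% Hct final; cpd 72 h 37 C 5% CO2; lysis buffer + SYBR Green I, o/n RT dark; FI 485/535; norm. to 0.29 uM artemisinin and DMSO, plate-stack corrected.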

[18] = qHTS Assay for Identifying Gametocytocidal Compounds (AID 743244);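 note: % is set by controls: 0 for no effect and ±100 for the full control effect; actives lower the fluorescent signal which means gametocytes are killed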; conditions: P. falciparum 3D7 stage III-V gametocytes, alamarBlue, 72 h; max response: stronger effect = lower value
Outline: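 In this qHTS viability screen, late-stage 3D7 gametocytes are incubated with compound for 72 h, then with alamarBlue for 24 h; reduced resorufin fluorescence marks killing.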

[19] = target: Hexokinase-4 (Homo sapiens) + Glucokinase regulatory protein (Homo sapiens) (UniProt P35557+Q14397); assay: qHTS assay for inhibitors of recombinant human GCK-GKRP interaction: HTRF assay (AID 743207);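 note: 0% = DMSO with GCK present and -100% = DMSO wells lacking GCK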
Chain of Hexokinase-4 (Homo sapiens) + Glucokinase regulatory protein (Homo sapiens) (P35557 whole entry, looked up): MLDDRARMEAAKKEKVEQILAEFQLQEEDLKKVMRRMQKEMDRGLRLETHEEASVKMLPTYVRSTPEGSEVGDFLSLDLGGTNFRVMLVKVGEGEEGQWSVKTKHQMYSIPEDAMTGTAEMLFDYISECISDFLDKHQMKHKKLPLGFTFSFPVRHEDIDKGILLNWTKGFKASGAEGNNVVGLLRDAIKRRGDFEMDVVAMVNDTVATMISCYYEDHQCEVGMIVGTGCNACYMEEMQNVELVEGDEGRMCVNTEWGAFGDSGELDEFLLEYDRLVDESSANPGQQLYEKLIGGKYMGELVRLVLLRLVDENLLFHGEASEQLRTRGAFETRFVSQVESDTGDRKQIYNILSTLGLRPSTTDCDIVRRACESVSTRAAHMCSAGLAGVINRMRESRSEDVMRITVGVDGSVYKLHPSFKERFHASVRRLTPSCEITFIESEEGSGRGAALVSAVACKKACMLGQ
Chain of Hexokinase-4 (Homo sapiens) + Glucokinase regulatory protein (Homo sapiens) (Q14397 whole entry, looked up): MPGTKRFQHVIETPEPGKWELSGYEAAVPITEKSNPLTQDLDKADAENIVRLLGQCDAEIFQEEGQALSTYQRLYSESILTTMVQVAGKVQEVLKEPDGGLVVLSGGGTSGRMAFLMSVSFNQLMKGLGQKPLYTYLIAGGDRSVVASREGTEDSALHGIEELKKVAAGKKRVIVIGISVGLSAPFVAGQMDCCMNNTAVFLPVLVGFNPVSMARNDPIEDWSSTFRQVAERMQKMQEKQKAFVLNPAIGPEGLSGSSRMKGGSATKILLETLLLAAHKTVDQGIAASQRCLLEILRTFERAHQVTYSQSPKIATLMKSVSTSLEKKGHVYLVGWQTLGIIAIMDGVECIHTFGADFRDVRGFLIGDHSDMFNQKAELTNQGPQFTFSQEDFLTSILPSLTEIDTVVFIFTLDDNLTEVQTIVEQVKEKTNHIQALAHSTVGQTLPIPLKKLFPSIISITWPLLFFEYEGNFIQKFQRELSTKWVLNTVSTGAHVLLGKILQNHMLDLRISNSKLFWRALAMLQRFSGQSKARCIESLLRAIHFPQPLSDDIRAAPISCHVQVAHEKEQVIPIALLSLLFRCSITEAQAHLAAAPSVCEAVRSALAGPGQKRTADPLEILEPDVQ
Outline: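 After 60 min equilibration at room temperature with anti-FLAG XL665 and anti-GST antibodies, FRET ratio (665/615 nm, excitation 320 nm) was read. Proteins: GST-GCK and FLAG-GKRP, each 5 nM, plus 2 uM S6P, pH 7.1 buffer; GCK-free wells define minimum signal.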

SMILES | max response [1] | Potency [2] | parasite growth, % of DMSO control [3] | parasite growth remaining, % of DMSO control (lower = more inhibition) [4] | growth, % of control [5] | cell viability, % of control (lower = more cytotoxic) [6] | viability (% of control) [7] | Potency [8] | Potency [9] | Potency [10] | Potency [11] | Potency [12] | Potency [13] | Potency [1] | parasite growth, % of control (lower = inhibition) [14] | Potency [15] | remaining parasite growth % (stronger effect = lower value) [16] | activity, percent of control [17] | max response [18] | outcome [19]
Cc1nnc(NS(=O)(=O)c2ccc(N)cc2)s1 | 0.46% (inactive) | inactive | 22.2% | 17.6% | 38.9% | 114% | 13.2% | inactive | inactive | 14.8 µM (active) | 10.5 µM (active) | 13.2 µM (active) | inactive | – | – | – | – | – | – | –
CC(=O)Oc1ccccc1C(=O)Nc1ncc([N+](=O)[O-])s1 | – | – | 4.65% [at 57.5 µM] | 8.2% [at 57.5 µM] | 4.58% [at 57.5 µM] | 73% [at 92.2 µM] | 38.5% [at 92.2 µM] | 1.91 µM (active) | 1.71 µM (active) and inactive | 21.5 µM (active) | 19.1 µM (active) | 21.5 µM (active) | – | 28.2 µM (active) | 7.18% [at 57.5 µM] | 21.5 µM (active) | – | – | – | –
NC1(c2ccc(-c3nc4ccn5c(=O)[nH]nc5c4cc3-c3ccccc3)cc2)CCC1 | – | – | 5.65% | 17.9% | 8.07% | 7.66% | 4.61% | inactive | inactive | 23.5 µM (active) | 20.9 µM (active) | 4.69 µM (active) | – | – | 7.57% | 13.2 µM (active) | 36.9% and -1.39% | 14.1% and -0.386% | – | –
C[C@@H](NCCCc1cccc(C(F)(F)F)c1)c1cccc2ccccc12 | – | – | 16.2% | 18.5% | 4.3% | 264% | 110% | inactive | inactive | inactive | 1.48 µM (active) | inactive | – | – | 10.9% | – | – | – | – | –
CCCCc1oc2ccc(NS(C)(=O)=O)cc2c1C(=O)c1ccc(OCCCN(CCCC)CCCC)cc1 | – | – | 7.48% | 6.73% | 7.93% | 5.11% | 4.81% | inactive | inactive | 23.5 µM (active) | 20.9 µM (active) | 16.6 µM (active) | – | – | 18.2% | 20.9 µM (active) | – | – | – | –
Nc1ccc(S(=O)(=O)Nc2ccccn2)cc1 | – | – | 89.8% | 89.4% | 54.6% | 123% | 112% | inactive | inactive | inactive | inactive | inactive | – | – | 84.7% | inactive | – | – | 3.9% (inactive) | –
CCN(CC)CCn1c(=O)c(Cc2ccc(OC)cc2)nc2ccccc21 | – | – | 206% | 46.8% | 149% | 115% | 94.1% | inactive | inactive | inactive | inactive | inactive | – | – | 28.1% | inactive | 41.3% | 89.9% | -7.99% (inactive) | inactive
NC(=O)c1cccc(N)c1 | – | – | 96.3% | 95.5% | 54.9% | 84.2% | 109% | inactive | inactive | inactive | inactive | inactive | – | – | 93.2% | inactive | – | – | 25.5% (inactive) | inactive
